# According to PubChem BioAssay (NCI):
# Values joined by “and” are separate entries in the source; they are usually repeats but may differ in a detail not shown here. Identical values can stand only once. Compounds without any hit were thinned out: in the full panel of roughly 83,000, 20% have a hit.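 Growth was measured after 48 h exposure to one concentration of compound in 96-well plates. Values under 10 count as active.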 Active and inactive are the calls of the source.
# Test system: RXF 393 renal
# Assay: NCI-60 one-dose screen, 48 h (100 = growth as untreated, 0 = no growth, -100 = all killed)
# Conditions: 10 µM unless noted
row,Compound,growth
1,Cc1ccc2c(n1)C(=O)C(Cl)=C(Nc1ccc(C#N)cc1)C2=O,92.1% (inactive)
2,CC(C)(O)c1cncc(-c2ccc3ncc(C#N)c(N4CCc5cc(F)c(Cl)cc54)c3c2)c1,-34.1% (active)
3,O=c1c2ccccc2cc2n1CCN=C2c1ccccc1,96.2% (inactive)
4,O=C(CN1CCN(c2cc(=O)[nH]c3ccc(F)cc23)CC1)N(c1ccccc1)c1ccccc1,103% (inactive)
5,CCc1cc(OC(=O)N2CCC(N3CCCCC3)CC2)ccc1Nc1cc(-c2ccc(-n3cccn3)cc2)[nH]n1,52.5% (inactive)
6,CCCC/C(=C\c1ccc(O)c(O)c1)C(=O)NC(Cc1ccccc1)C(=O)C(=O)NCCc1ccc(OC)cc1 (stereo not drawn),96% (inactive)
7,CN(C)c1ccc(-c2cc(-c3c[nH]c4ccccc34)nc(N)c2C#N)cc1,2.37% (active)
8,COc1cc(C(=O)c2cc(C(C)=O)c3ccc(C)cn23)cc(OC)c1OC,58.6% (inactive)
9,CCOC(=O)c1ccccc1NC1=C(Cl)C(=O)c2nc(C)ccc2C1=O,102% (inactive)
10,CN(C)S(=O)(=O)c1ccc(-c2nc(C(Cl)Cl)nc3cc(-c4ccccc4)nn23)cc1,84.4% (inactive)
11,CN1CCN(c2ccc(Nc3nc(NCCCNS(=O)(=O)c4ccc(Cl)cc4)c4sccc4n3)cc2)CC1,-76.7% (active)
12,O=C1[C@@H]2Cc3c([nH]c4ccccc34)[C@H](c3ccc(Cl)cc3)N2C(=O)CN1C1CCN(Cc2ccccc2)CC1,57.6% (inactive)
13,CN1CCN(CCNc2nc(-c3cccc(NS(=O)(=O)c4cccc5c(N(C)C)cccc45)c3)cs2)CC1,61.6% (inactive)
14,C#C[C@]1(O)CC[C@H]2[C@@H]3CC=C4c5sc(Nc6ncccc6C)nc5CC[C@]4(C)[C@H]3CC[C@@]21C,-75.3% (active)
15,CC(=O)N(O)CCCCCNC(=O)CCC(=O)N(O)CCCCCNC(=O)CCC(=O)N(O)CCCCCN(CCCCCCCCCC[P+](c1ccccc1)(c1ccccc1)c1ccccc1)CCCCCCCCCC[P+](c1ccccc1)(c1ccccc1)c1ccccc1,-9.88% (active)
16,O=C1Nc2ccccc2/C1=N\c1nnc(-c2ccccc2)o1,92% (inactive)
17,CCCCCCCCCC(=O)NC(C)(C)C(=O)N1CCC[C@H]1C(=O)N[C@@H](CC(C)C)C(=O)N[C@@](C)(CC)C(=O)N[C@@H](CCC(N)=O)C(=O)N[C@H](CCC(N)=O)C(=O)NC(C)(C)C(=O)NC(C)(C)C(=O)N[C@@H](CCC(N)=O)C(=O)N[C@H](CC(C)C)C(=O)N[C@H](CO)CC(C)C,-92.3% (active) and -46.4% (active)

row,Compound,growth
1,Fc1cccc(Cl)c1/C=N/Nc1nc(N/N=C/c2c(F)cccc2Cl)nc(N2CCCCC2)n1,-3.38% (active)
2,Cc1ccc(/C(N)=N/C(N)=N/c2nc3ccccc3s2)cc1,103% (inactive)
3,CCc1cc2c(cc1Cl)nc1c(=O)[nH]c(=O)nc-1n2CCOCC(C)(C)C,75.5% (inactive)
4,Cc1csc(/N=C(N)/N=C(\N)c2cccc(Br)c2)n1,94.1% (inactive)
5,Brc1cccc(-c2cc(-c3cnc4c(c3)OCCO4)n[nH]2)c1,47.9% (inactive)
6,CN(C)CC(=O)Nc1nc(-c2cccc(NS(=O)(=O)c3cccc4c(N(C)C)cccc34)c2)cs1,88.5% (inactive)
7,O=C(/C=C/c1cc(Cl)ccc1Cl)Nc1ncc(Cc2ccc(Cl)cc2)s1,33.7% (inactive)
8,Nc1ncc(-c2ccc3ncnc(NCc4ccccc4)c3c2)cn1,8.82% (active)
9,Cc1ccc(-c2cc3nc(C(Cl)Cl)nc(-c4ccc(S(=O)(=O)N(C)C)cc4)n3n2)cc1,90.1% (inactive)
10,CCN(CC)CCOc1ccc(C(=C(c2ccccc2)C2CCCC2)c2ccc(OCCN(CC)CC)cc2)cc1,-33.4% (active)
11,COC(=O)c1cccc(NC2=C(Cl)C(=O)c3nc(C)ccc3C2=O)c1,59.7% (inactive)
12,COc1cc(/C=N\NC(=O)c2ccc3nc(-c4ccc(Br)cc4)[nH]c3c2)cc(OC)c1OC,9.72% (active)
13,NC1=NC2(CCCC2)N(c2ccc(S(=O)(=O)Nc3nccs3)cc2)C(N)=N1,104% (inactive)
14,N#C/C(=N\Nc1ccc(F)cc1)C(=O)Nc1cc(-c2ccccc2)nn1-c1ccccc1,-2.63% (active)
15,Cc1ccc(S(=O)(=O)c2nc(-c3ccc(F)cc3)oc2S(C)(=O)=O)cc1,40.3% (inactive)
16,CC(O)c1cccc(/C(N)=N/C(N)=N/c2nc3ccccc3s2)c1 (stereo not drawn),104% (inactive)
